# Screens as filed in PubChem BioAssay.
# NPSR antagonist = qHTS Assay for Antagonists of the Neuropeptide S Receptor: cAMP Signal Transduction. 220,000 compounds, 1% hits. CHO-NPSR cells, cAMP TR-FRET, antagonist mode. Potency, µM (doses to about 38.3 µM), inactives show top-dose activity change, negative = inhibition, usual class: inhibitors. AID 1461, 2008. Q6W5P4; further: potency means the concentration at half of the fitted maximal effect; nearly all actives have a fitted effect of over 50% in size
# IMPase Li cell = qHTS Assay for Identifying the Cell-Membrane Permeable IMPase Inhibitors: Potentiation with Lithium; 210,000 compounds, 0.35% hits; Potency, µM (titrated, usually from 59.4 µM), without a hit: at the highest dose activity, negative = IMPase inhibition, usual class: inhibitors; AID 1457, 2008; CHO-M1 cells, IP1 TR-FRET (IP-One), carbachol + lithium;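 further: IP1 builds up when IMPase is blocked and the TR-FRET signal falls; potency means the concentration at half of the fitted maximal effect; plate controls were basal vehicle for no effect and high inhibitor control for full effect; nearly all actives have a fitted effect of over 50% in size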
#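 CHO-M1, 2000 cells/well, 16–30 h culture; cpd + low Li+, 30 min 37C; lysis with d2-IP1/Eu-anti-IP1 Ab, 10 min RT; TR-FRET 665/620 ratio and 620 channel; AC50 via Hill.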
# ALDH1A1 inh = qHTS Assay for Inhibitors of Aldehyde Dehydrogenase 1 (ALDH1A1); Purified ALDH1A1, NADH fluorescence, propionaldehyde substrate; Aldehyde dehydrogenase 1A1 (Homo sapiens), P00352; AID 1030, 2008; Potency, µM (series often up to 75.3 µM), inactives show at the top dose activity, negative = inhibition, hits mostly inhibitors; 220,000 compounds, 7.3% hits; active means well fitted inhibition curve with a large enough effect, not every such curve was filed as active; inconclusive means small, poorly fitted or top-dose-only effect, or another doubt; inactive means no such curve, though single readings can be large or run the other way;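 further: potency means the concentration at half of the fitted maximal effect; plate controls were no enzyme wells and a reference inhibitor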
# Target sequence (P00352 whole entry, looked up): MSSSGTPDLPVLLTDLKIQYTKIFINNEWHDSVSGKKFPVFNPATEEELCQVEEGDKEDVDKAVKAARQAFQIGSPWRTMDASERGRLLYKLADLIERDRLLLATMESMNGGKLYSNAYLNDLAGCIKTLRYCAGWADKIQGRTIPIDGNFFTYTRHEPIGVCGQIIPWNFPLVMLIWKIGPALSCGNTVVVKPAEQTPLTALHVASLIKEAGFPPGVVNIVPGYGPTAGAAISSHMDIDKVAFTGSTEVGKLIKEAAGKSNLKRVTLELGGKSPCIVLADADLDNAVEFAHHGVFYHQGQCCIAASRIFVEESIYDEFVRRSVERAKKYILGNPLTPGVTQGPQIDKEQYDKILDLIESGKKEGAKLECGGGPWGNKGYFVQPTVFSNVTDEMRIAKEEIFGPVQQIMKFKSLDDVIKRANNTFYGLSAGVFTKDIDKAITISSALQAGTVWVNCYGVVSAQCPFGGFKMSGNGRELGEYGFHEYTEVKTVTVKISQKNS
# 12-hLO inh = qHTS Assay for Inhibitors of 12-hLO (12-human lipoxygenase) | 150,000 compounds, 0.12% hits | Potency, µM (highest dose often 57.1 µM), without a hit: top-dose activity change, negative = inhibition, hits mostly inhibitors | Polyunsaturated fatty acid lipoxygenase ALOX12 (Homo sapiens), P18054 | purified 12-hLO, xylenol orange hydroperoxide absorbance; further: potency means the concentration at half of the fitted maximal effect; nearly all actives have a fitted effect of over 55% in size
#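 Xylenol orange chromogenic assay: hydroperoxide from 12hLO oxidises Fe(II), giving red-shifted Fe(III)-XO absorbance. Conditions: 150 nM enzyme, 40 uM arachidonic acid, 25 mM Hepes pH 7.0, 0.01% Triton X-100, 30 min, room temperature.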
# IMPase inh = qHTS Assay for Identifying the Cell-Membrane Permeable IMPase Inhibitors | Inositol monophosphatase 1 (Rattus norvegicus), P97697 | CHO-M1 cells, IP1 accumulation, HTRF TR-FRET ratio | inhibition (IP1 accumulation), % at 46.1 µM | 120,000 tested, under 10 active; active means well fitted curve in the direction sought with a large enough effect in the signal ratio, not every such curve was filed as active; inconclusive means small, poorly fitted or top-dose-only effect, or a change in a side signal; inactive means no such curve, though single readings can be large or run the other way; the % refers to the signal ratio;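 further: cells stimulated with carbachol in lithium chloride buffer; plate controls were DMSO basal wells for no effect and reference inhibitor wells for full effect; higher means more IMPase inhibition seen as more IP1 and lower FRET ratio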
# Target sequence (P97697 whole entry, looked up): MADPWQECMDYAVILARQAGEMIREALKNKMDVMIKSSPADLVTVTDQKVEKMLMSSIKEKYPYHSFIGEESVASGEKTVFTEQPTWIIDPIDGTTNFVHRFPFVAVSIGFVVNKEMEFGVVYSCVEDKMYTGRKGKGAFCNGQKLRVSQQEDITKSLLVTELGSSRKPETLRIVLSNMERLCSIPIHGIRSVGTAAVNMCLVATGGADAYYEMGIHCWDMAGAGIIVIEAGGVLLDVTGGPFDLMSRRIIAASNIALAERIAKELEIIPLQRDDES
#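 CHO-M1, 2000 cells/well, cultured 16–30 h; cpd up to 46 uM; carbachol (50 uM solution, stimulation buffer w/ 50 mM LiCl, pH 7.4), 30 min 37C; IP-One TR-FRET, 10 min RT; Ex 320/Em 665, 620; Hill-fit AC50.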
# HPGD inh = qHTS Assay for Inhibitors of HPGD (15-Hydroxyprostaglandin Dehydrogenase) | Potency, µM, for inactives: at the top dose activity change, negative = inhibition, actives largely listed as inhibitors | purified HPGD, NADH fluorescence kinetic, PGE2 substrate | 15-hydroxyprostaglandin dehydrogenase [NAD(+)] (Homo sapiens), P15428 | AID 894, 2007 | 150,000 compounds, 4.3% hits; active means well fitted inhibition curve with a large enough effect, not every such curve was filed as active; inconclusive means small, poorly fitted or top-dose-only effect, or another doubt; inactive means no such curve, though single readings can be large or run the other way; further: potency means the concentration at half of the fitted maximal effect
#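 20 nM HPGD preincubated 15 min at room temperature with compound in 50 mM Tris-HCl pH 8, 0.01% Tween 20. Started with 1 mM NAD+ and 30 uM prostaglandin E2; NADH fluorescence (360/450 nm) read 5 times over 30-s intervals, last minus first.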
# * hit, by the source's call; ? = inconclusive; / = no result given; [ ] = remark or other dose. This is a sample that favours compounds with a hit; in the whole collection about 8.9% have one here. Unless noted, the call rests on the fitted dose curve; in most records, active means well fitted curve in the direction sought with a large enough effect; inconclusive means small, poorly fitted or top-dose-only effect, or another doubt; inactive means no such curve, though single readings can be large; an effect the other way counts as inactive or inconclusive. Unless noted, on the % scale 0 is the no-effect control and ±100 the full control effect.
SMILES,NPSR antagonist,IMPase Li cell,ALDH1A1 inh,12-hLO inh,IMPase inh,HPGD inh
COc1cc2nc(CN(C)Cc3nc4ccccc4c(=O)[nH]3)[nH]c(=O)c2cc1OC,-5%[46.1 µM],19%[38.3 µM],-8%,5%,-5,-20%
CCN(/N=C/c1ccc(Cl)cc1)c1cc(=O)n(C)c(=O)[nH]1,21%,5%,?,-2%,-10,28µM*
COc1ccc(C)cc1NC(=O)CN(C)S(=O)(=O)c1cccs1,-8%[46.1 µM],0%[38.3 µM],-15%,-2%,-2,3%
CCOc1cc(CNc2ccc(N3CCCCC3)cc2)cc(Br)c1OCC(=O)NC(C)(C)C,-50%,11%,?,-3%,/,-14%
OC[C@H]1O[C@@H](n2cnc3c(Nc4ccccc4)ncnc32)[C@H](O)[C@H]1O,-12%[46.1 µM],11%,?,/,/,-7%
Cc1ccn2cc(CCNC(=O)c3ccc(Br)o3)nc2c1,-7%[46.1 µM],30%[38.3 µM],6%,-3%,-3,-9%
O=c1[nH]c(-c2ccc(Cl)cc2)cs1,17%,0%,?,/,/,/
O=C(C1CC1)N1CCN(c2ccnc3cc(Cl)ccc23)CC1,-7%,0%,42%,/,/,/
CCOc1cc(N2CCOCC2)c(OCC)cc1NC(C)C(=O)N1CCC(C)CC1 (stereo not drawn),-2%[46.1 µM],/,11µM*,-19%,4,/
OCC(Cc1ccccc1)Nc1c2ccccc2nc2ccccc12 (stereo not drawn),-27%,9%,8%,4%,15,-13%
CCCn1nc([N+](=O)[O-])c(C(C#N)c2nc3ccccc3o2)c(Cl)c1=O (stereo not drawn),?,3%,?,-23%,-3,-15%
CCN1CCCC1CNC(=O)CS(=O)(=O)Cc1nc(-c2ccccc2C)oc1C (stereo not drawn),2%[46.1 µM],37%[38.3 µM],?,34%,8,-13%
O=C(CCn1cccc1)NC1CCCc2ccccc21 (stereo not drawn),-3%[46.1 µM],-12%[38.3 µM],7%,-5%,5,-2%
COCC(=O)Nc1nnc(C2CCCCC2)s1,21%[46.1 µM],13%[38.3 µM],?,15%,10,-14%
COc1ccc(CNC(=O)C(c2ccco2)N(Cc2ccccc2)C(=O)Cc2cccs2)cc1 (stereo not drawn),?,18%,13µM*,-3%,9,-12%
COCCn1c(SCC(=O)c2ccc(Cl)cc2)nnc1C(C)C,-6%[46.1 µM],14%[38.3 µM],9.5µM*,-15%,-8,?
O=C(Nc1ccc(F)cc1)N1CCC(c2nc3c(nnn3Cc3cccc(Cl)c3)c(=O)[nH]2)CC1,-12%[46.1 µM],-11%[38.3 µM],12%,-11%,5,8.9µM*
Cc1ccc(Nc2cc(C)nn2-c2nc(C)cc(C)n2)cc1,0.79µM*,-2%[38.3 µM],-4%,0%,11,-4%
CC(=O)CC(C)=NCCN=C(C)CC(C)=O,-14%[46.1 µM],15%[38.3 µM],-4%,-9%,?,-8%
Cc1ccc(C(=O)NC(=S)Nc2ccc(-c3ccc(CO)o3)cc2)cc1,31%,-1%,?,/,/,/
CC(C)N(C(=O)NC(=O)Nc1ccccn1)S(C)(=O)=O,16%,0%,-2%,-1%,/,-19%
O=c1[nH]c2ccc(NC(=S)Nc3ccc(Cl)cc3Cl)cc2[nH]1,9%[46.1 µM],22%[38.3 µM],?,4%,-3,-12%
CC(C)OCC(O)CSc1ccccn1 (stereo not drawn),-18%[46.1 µM],-19%[38.3 µM],-3%,-13%,12,18µM*
COc1ccccc1CN(C)CC(=O)Nc1ccccc1-c1ccccc1,-56%,9%,?,/,/,/
CCc1ccc[n+](-c2[nH]c(=O)sc2/C=N/NC([S-])=Nc2ccccc2)c1,1%[46.1 µM],/,14µM*,2%,2,/
SMILES,NPSR antagonist,IMPase Li cell,ALDH1A1 inh,12-hLO inh,IMPase inh,HPGD inh
Nc1c(C(=O)NCc2ccco2)nnn1Cc1ccccc1,-4%[46.1 µM],-4%[38.3 µM],-3%,-2%,5,-6%
O=C(N/N=C/c1cccs1)[C@H]1C[C@@H]1c1ccccc1,6%,-1%,10%,1%,/,-5%
CC(C)OCCCNC(=S)Nc1ccc(S(N)(=O)=O)cc1,15%,-10%,1%,-3%,/,7.9µM*
O=S(=O)(Nc1ccc(Cl)cn1)c1ccccc1,-3%,6%,0%,/,/,/
C=CCSc1nnc(NC(=O)CSc2nc(CCC)cc(=O)[nH]2)s1,-13%[46.1 µM],44%[38.3 µM],-1%,-6%,4,20µM*
COC(=O)c1nn(-c2ccccc2)c(Cl)c1/C=N/OC(=O)c1ccc(Cl)c(Cl)c1,-25%[46.1 µM],-12%[38.3 µM],1%,-3%,?,-2%
COc1ccc(S(=O)(=O)NCC2CCCN(C(=O)c3ccco3)C2)cc1 (stereo not drawn),4%,5%,4µM*,/,/,/
COc1ccc(CCNC(=O)CSc2ccsc2[N+](=O)[O-])c(OC)c1,-12%,10%,14µM*,/,/,/
C/C(=N\O)C(=O)C(CN1CCCCC1)CN1CCCCC1,-11%[46.1 µM],23%[38.3 µM],1.6µM*,-3%,-2,?
O=C(CSc1nnc2n1CCCN2C(=S)Nc1ccc(Cl)cc1)c1ccccc1,-29%[46.1 µM],8%,?,0%,4,-12%
COc1ccccc1NS(=O)(=O)c1cc(NC(=O)CCC2CCCC2)ccc1N1CCOCC1,-45%,14%,16µM*,/,/,/
CCN1CC2([N+](=O)[O-])C=CC(=O)C([N+](=O)[O-])(C1)C2CC(=O)c1ccccc1 (stereo not drawn),-14%[46.1 µM],19%[38.3 µM],?,-17%,4,-22%
N#Cc1cn(Cc2cccc(Cl)c2)c2ccccc12,-21%[46.1 µM],35%[38.3 µM],?,-9%,?,-21%
CCOC(=O)c1sc(NC(=O)CSc2n[nH]c(-c3ccc(Cl)cc3Cl)n2)c(C#N)c1C,-14%[46.1 µM],10%[38.3 µM],-11%,-15%,5,-12%
CCCCNC(=O)CCNS(=O)(=O)c1ccc(C)cc1,6%[46.1 µM],14%[38.3 µM],-8%,-6%,3,-1%
C(/C=C/c1ccco1)=N/N1CCN(c2ccccc2)CC1,-11%[46.1 µM],23%[38.3 µM],?,-3%,3,-12%
CCNC(=S)Nc1cc(-c2ccc(Cl)cc2)[nH]n1,5%,-2%,1.3µM*,/,/,/
